# Sampled rows, rich in hits. Any-hit rate of the full collection: about 9%.
# ALDH1A1 inh = inhibitors of human aldehyde dehydrogenase 1A1; Purified ALDH1A1, NADH fluorescence, propionaldehyde substrate; AID 1030; Potency, µM (top dose mostly 75.3 µM), for the others: at the top dose activity, negative = inhibition, hits mostly inhibitors; actives 7.3% (n = 220,000);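 note: potency is the fitted concentration of half-maximal effect; plate controls were no enzyme wells and a reference inhibitor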
# IMPase cell inh = IMPase inhibition in cells | inhibition (IP1 accumulation), % at 46.1 µM | 120,000 tested, under 10 active | P97697 | CHO-M1 cells, IP1 accumulation, HTRF TR-FRET ratio; active = well fitted curve in the direction sought with a large enough effect in the signal ratio, not every such curve was filed as active; inconclusive = small, poorly fitted or top-dose-only effect, or a change in a side signal; inactive = no such curve, though single readings can be large or run the other way; the % refers to the signal ratio;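 note: cells stimulated with carbachol in lithium chloride buffer; plate controls were DMSO basal wells for no effect and reference inhibitor wells for full effect; higher means more IMPase inhibition seen as more IP1 and lower FRET ratio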
# Target sequence (P97697 whole entry, looked up): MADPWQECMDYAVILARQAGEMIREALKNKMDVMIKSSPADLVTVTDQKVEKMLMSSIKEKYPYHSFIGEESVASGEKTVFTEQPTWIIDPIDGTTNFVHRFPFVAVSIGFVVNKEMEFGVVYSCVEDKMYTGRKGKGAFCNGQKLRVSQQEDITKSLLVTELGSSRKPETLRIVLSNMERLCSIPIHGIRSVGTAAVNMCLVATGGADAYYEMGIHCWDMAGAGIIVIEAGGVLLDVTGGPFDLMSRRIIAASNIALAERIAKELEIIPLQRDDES
#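 In this qHTS, compounds (final up to 46 uM) act on CHO-M1 cells that are then activated through the M1 receptor with carbachol, in pH 7.4 buffer containing 50 mM LiCl, for 30 min. IP1 accumulation is quantified by the IP-One immunoassay.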
# HPGD inh = HPGD (human) dehydrogenase inhibition; purified HPGD, NADH fluorescence kinetic, PGE2 substrate; actives 4.3% (n = 150,000); Potency, µM, inactives show at the highest dose activity change, negative = inhibition, hits mostly inhibitors; P15428; note: potency is the fitted concentration of half-maximal effect
#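 20 nM HPGD preincubated 15 min at room temperature with compound in 50 mM Tris-HCl pH 8, 0.01% Tween 20. Started with 1 mM NAD+ and 30 uM prostaglandin E2; NADH fluorescence (360/450 nm) read 5 times over 30-s intervals, last minus first.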
# The depositor's hits bear a star; ? = inconclusive; . = not tested or not shown; [ ] = another dose, or the depositor's remark. Unless noted, calls come from the whole dose curve; as a rule, active = well fitted inhibition curve with a large enough effect (not every such curve was filed as active); inconclusive = small, poorly fitted or top-dose-only effect, or another doubt; inactive = no such curve, though single readings can be large or run the other way. Unless noted, % is set by controls: 0 for no effect and ±100 for the full control effect.
SMILES,ALDH1A1 inh,IMPase cell inh,HPGD inh
C=CCSc1nnc(-c2ccccc2N=Cc2c(C)[nH]n(-c3ccccc3)c2=O)c(=O)[nH]1,?,2.9,-21.0%
CCN(CC)S(=O)(=O)c1ccc(N2CCCC2)c(NS(=O)(=O)c2ccc([N+](=O)[O-])cc2)c1,2µM*,-9.9,.
C=CCN(CC=C)S(=O)(=O)c1ccc(NC(=S)NC(=O)Cc2ccc(OC)cc2)cc1,-7.6%,10.3,-11.7%
CNC(=O)c1[nH]cnc1C(=O)Nc1cccc(OC)c1,28.2µM*,5.5,-12.8%
C/C(=N\NC(=O)CCc1ccc(S(=O)(=O)N2CCOCC2)cc1)c1ccc(Br)cc1,9.6%,.,.
S=c1[nH]nc(Cc2cccc3ccccc23)o1,10µM*,.,?
CCc1cc2c(=O)n(Cc3ccco3)c(SCC(=O)NC3CCS(=O)(=O)C3)nc2s1 (stereo not given),10µM*,.,.
CCCN(CCC)S(=O)(=O)c1ccc(C(=O)N2CCC(=O)c3ccccc32)cc1,17.8µM*,12.6,-12.3%
CC1CCCCN1S(=O)(=O)c1ccc(NC(=O)CSc2nnnn2C)cc1 (stereo not given),22.4µM*,-3.1,-29.6%
Cc1ccc2oc(-c3ccc(NC(=O)CCC(=O)O)cc3)nc2c1,.,-5.5,.
Cn1cc(CC(=O)Nc2cccc(C#N)c2)c2ccccc21,?,3.8,-7.6%
CCOC(=O)c1c(NC(=S)NCC2CCCO2)sc(C)c1C (stereo not given),17.8µM*,.,.
CCn1ccnc1CN(C)Cc1cn(-c2cccc(C)c2)nc1-c1cccc(F)c1,20µM*,.,.
CC(/C=C/c1ccco1)=N\NC(=O)CNc1ccc2ccccc2c1,7.94µM*,.,.
O=C(c1ccc(Cl)cc1)c1cnc(-c2ccccc2)s1,20.2%,-6.4,-5.0%
NS(=O)(=O)c1ccc(CNC(=O)/C=C/c2c(F)cccc2Cl)cc1,-2.8%,.,.
O=C(COC(=O)c1ccccc1Sc1ccc(C(F)(F)F)cc1[N+](=O)[O-])NC(=O)NC1CCCC1,?,4.7,-27.1%
S=c1ccss1,2.24µM*,.,6.31µM*
Cc1ccnc(NC(c2cc(C)ccc2O)c2ccc3cccnc3c2O)c1 (stereo not given),.,6.5,.
O=C(c1ccccc1)c1nc2ccccc2n(CCCn2c(=O)c(C(=O)c3ccccc3)nc3ccccc32)c1=O,11.2µM*,2.0,-2.0%
Cc1ccc(N[C@H](c2ccccc2)c2ccc3cccnc3c2O)cc1,?,.,-6.9%
CCCN(CCC)C(=O)Cn1c(=O)n(CCCCCC(=O)Nc2ccccc2)c(=O)c2sccc21,7.7%,?,-3.8%
NC(=O)Cc1nc(-c2ccc(Br)cc2)cs1,9.9%,.,-10.7%
Cc1cccc(OCC(=O)N/N=C\c2cccn2C)c1C,-15.0%,.,.
CC1CCN(c2ccc(NC(=O)c3ccccc3[N+](=O)[O-])cc2)CC1,-15.9%,.,.
SMILES,ALDH1A1 inh,IMPase cell inh,HPGD inh
CCC(=O)Nc1nnc(SCC(=O)c2ccc3c(c2)Cc2ccccc2-3)s1,-1.2%,8.3,-9.9%
Nc1cc([N+](=O)[O-])ccc1O,-13.2%,?,-16.0%
O=C(/C=C/c1ccc(Cl)cc1)Nc1ccc(N2CCCCC2)cc1,3.1%,0.5,-3.6%
O=C(Nc1nc(-c2ccccn2)cs1)c1ccccc1-n1cnnn1,10µM*,.,.
CCCOC(=O)C1=C(C)NC2=C(C(=O)CCC2)C1c1ccc(N(C)C)cc1 (stereo not given),?,5.4,-6.9%
CCOC(=O)c1cccc(S(=O)(=O)N2CCOCC2)c1,-0.7%,.,.
O=C(COC(=O)/C=C/c1ccco1)Nc1cccc([N+](=O)[O-])c1,25.1µM*,-17.0,-14.0%
Cn1cccc1C(=O)N1CCC2(CCCN(c3cccc(-c4ccccc4)c3)C2)CC1,-14.2%,.,-20.0%
O=C(O)/C=C/C(=O)Nc1cccc(C(F)(F)F)c1,20µM*,17.9,0.3%
CCOc1ccc2ccccc2c1/C=N\NC(=O)OC,?,.,-8.8%
CC(C)c1cccc(C(C)C)c1NC(=O)COC(=O)c1ccc2c(c1)S(=O)(=O)c1ccccc1C2=O,-8.9%,.,-5.9%
CCOC(=O)C1=C(C)NC(=O)NC1c1cc(C)sc1C (stereo not given),5.0%,-0.4,-2.4%
O=C(Nc1cccc2ccccc12)c1nn(C23CC4CC(CC(C4)C2)C3)cc1[N+](=O)[O-],?,?,-15.0%
COc1cc(/C=N/NC(=O)c2cccnc2)ccc1OS(=O)(=O)c1ccc(F)cc1,3.6%,-6.2,-12.1%
CCCCCCC1/C(=N/O)CCC1C(=O)OC (stereo not given),2.9%,-1.0,-0.6%
Cc1cc(C)c2[nH]c(=O)c(CN(Cc3cccs3)C(=S)NCC3CCCO3)cc2c1 (stereo not given),?,.,-21.3%
Cn1cc(Br)c(C(=O)NN2C(=O)C3C4C=CC(C5CC45)C3C2=O)n1 (stereo not given),6.4%,.,.
Cc1occc1-c1nnc(SCC(=O)Nc2ccccc2N2CCCCC2)n1C,?,-0.7,-9.0%
COc1ccc(N(C(=O)c2cccc(C)c2)S(=O)(=O)c2ccc3c(c2)n(C)c(=O)n3C)cc1,.,0.1,.
CN(CCc1ccc(Cl)c(Cl)c1)C[C@@H](O)COc1ccc(NS(C)(=O)=O)cc1,0.2%,6.5,-1.9%
